Experimental data reported in the supplement of paper PMC6089552.
Out of some 3,200 compounds screened, about 300 (9.4%) showed activity. This is one part of a sample in which actives are shown more often than they occur.

Test system: A673/TR/shEF
Assay: cell viability (LOESS-normalised, relative to median of negative controls) (log2 ratio); higher = more viable cells (less compound effect), active = hit call of the paper (over 3 MAD below the median)
Conditions: treatment time: 72 h
Summary of the method: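 Viability of A673/TR/shEF Ewing sarcoma cells was determined by CellTiter-Glo luminescence. The cells, at 1,500 per well in 384-well plates, were grown with or without doxycycline from 24 h before compound addition to switch on EWS-FLI1 shRNA knockdown, then exposed for three days to library compounds at two or more concentrations or to DMSO controls. Signals were LOESS-corrected plate by plate, normalised to the negative-control median and log2-transformed.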

[1] = 0.25 µM, library screen: screen1, EWS-FLI1 expression: high (no doxycycline)
[2] = 0.25 µM, library screen: screen1, EWS-FLI1 expression: low (doxycycline-induced shRNA knockdown)
[3] = 2.5 µM, library screen: screen1, EWS-FLI1 expression: high (no doxycycline)
[4] = 2.5 µM, library screen: screen1, EWS-FLI1 expression: low (doxycycline-induced shRNA knockdown)
[5] = 0.025 µM, library screen: screen1, EWS-FLI1 expression: high (no doxycycline)
[6] = 0.025 µM, library screen: screen1, EWS-FLI1 expression: low (doxycycline-induced shRNA knockdown)
[7] = 0.25 µM, library screen: screen2, EWS-FLI1 expression: high (no doxycycline)
[8] = 0.25 µM, library screen: screen2, EWS-FLI1 expression: low (doxycycline-induced shRNA knockdown)
[9] = 2.5 µM, library screen: screen2, EWS-FLI1 expression: high (no doxycycline)
[10] = 2.5 µM, library screen: screen2, EWS-FLI1 expression: low (doxycycline-induced shRNA knockdown)
[11] = 25 µM, library screen: screen1, EWS-FLI1 expression: high (no doxycycline)
[12] = 25 µM, library screen: screen1, EWS-FLI1 expression: low (doxycycline-induced shRNA knockdown)
[13] = 0.103 µM, library screen: screen3, EWS-FLI1 expression: high (no doxycycline)
[14] = 0.103 µM, library screen: screen3, EWS-FLI1 expression: low (doxycycline-induced shRNA knockdown)
[15] = 0.308 µM, library screen: screen3, EWS-FLI1 expression: high (no doxycycline)
[16] = 0.308 µM, library screen: screen3, EWS-FLI1 expression: low (doxycycline-induced shRNA knockdown)
[17] = 0.926 µM, library screen: screen3, EWS-FLI1 expression: high (no doxycycline)
[18] = 0.926 µM, library screen: screen3, EWS-FLI1 expression: low (doxycycline-induced shRNA knockdown)
[19] = 2.8 µM, library screen: screen3, EWS-FLI1 expression: high (no doxycycline)
[20] = 2.8 µM, library screen: screen3, EWS-FLI1 expression: low (doxycycline-induced shRNA knockdown)
[21] = 8.3 µM, library screen: screen3, EWS-FLI1 expression: high (no doxycycline)
[22] = 8.3 µM, library screen: screen3, EWS-FLI1 expression: low (doxycycline-induced shRNA knockdown)
[23] = 25 µM, library screen: screen3, EWS-FLI1 expression: high (no doxycycline)
[24] = 25 µM, library screen: screen3, EWS-FLI1 expression: low (doxycycline-induced shRNA knockdown)

Measured: cell viability (log2)

C=C1[C@@H]([C@@]2(C)C=CC(=O)C(C)(C)[C@@H]2CC(=O)OC)CC[C@@]2(C)C(c3ccoc3)OC(=O)[C@H]3O[C@]132 (stereo partly drawn)
inactive: [1] 0.109 | [2] 0.0181 | [3] 0.0641 | [4] 0.0727

CC(=O)O[C@@H]1CC2C(C)(C)[C@H](O)C[C@H](O)[C@]2(C)C2CC[C@@]3(C)[C@H](c4ccoc4)OC(=O)[C@H]4O[C@]43[C@@]21C (stereo partly drawn)
inactive: [1] 0.0571 | [2] 0.106 | [3] 0.13 | [4] 0.11

O[C@H]1[C@H]2c3cc4c(cc3CN3CCC(=C[C@@H]1O)[C@H]23)OCO4
inactive: [1] 0.0121 | [2] 0.0722 | [3] 0.0564 | [4] -0.019

CO[C@H]1C=C[C@@]23c4cc5c(cc4CN(C[C@@H]2O)[C@H]3C1)OCO5
active: [3] -0.415 | [4] -0.623
inactive: [1] 0.0568 | [2] 0.0269

CSc1ccc(CN2CCN(Cc3ccco3)CC2)cc1
inactive: [1] 0.0257 | [2] 0.0474 | [3] 0.00049 | [4] 0.109

CC(C)n1cnc2c(NCc3ccccc3)nc(NCCO)nc21
inactive: [5] 0.171 | [6] -0.0915 | [1] 0.129 | [2] -0.0331 | [7] 0.226 | [8] 0.0704 | [3] -0.011 | [4] 0.0676 | [9] 0.247 | [10] 0.0622 | [11] -0.0635 | [12] 0.0737

CC[C@H](CO)Nc1nc(NCc2ccccc2)c2ncn(C(C)C)c2n1
inactive: [5] 0.0954 | [6] 0.0682 | [13] 0.0283 | [14] -0.038 | [1] 0.0519 | [2] 0.0253 | [7] 0.213 | [8] 0.0581 | [15] 0.0653 | [16] 0.0646 | [17] -0.0162 | [18] 0.042 | [3] 0.0221 | [4] 0.0445 | [19] 0.0824 | [20] -0.0161 | [21] 0.118 | [22] 0.0527 | [11] -0.0359 | [12] 0.0272 | [23] 0.0337 | [24] 0.0206
active: [9] -0.591 | [10] -0.646

Cn1cnc2c(NCc3ccccc3)nc(NCCO)nc21
inactive: [5] 0.0452 | [6] 0.063 | [1] 0.0867 | [2] 0.0323 | [7] 0.272 | [8] 0.106 | [3] 0.0349 | [4] 0.0403 | [9] 0.208 | [10] 0.113 | [11] 0.00929 | [12] 0.0531

CN1C(=O)CCC1c1cccnc1 (stereo not drawn)
inactive: [7] 0.264 | [8] 0.181 | [9] 0.161 | [10] 0.0586

CN[C@H](Cc1ccccc1)C(=O)N1CCC[C@H]1C(=O)N[C@@H](Cc1c[nH]c2ccccc12)C(=O)C(F)(F)C(F)(F)F
inactive: [7] 0.168 | [8] 0.0679 | [9] 0.0864 | [10] 0.0322

C[C@H](CCC(=O)O)[C@H]1CC[C@H]2[C@@H]3C[C@H](O)C4C[C@H](O)CC[C@]4(C)[C@H]3CC[C@]12C (stereo partly drawn)
inactive: [1] 0.0369 | [2] -0.0168 | [3] 0.0626 | [4] -0.0216

CO[C@H]1C[C@@H]2CC[C@@H](C)[C@@](O)(O2)C(=O)C(=O)N2CCCC[C@H]2C(=O)O[C@H]([C@H](C)C[C@@H]2CC[C@@H](OC(=O)C(C)(CO)CO)[C@H](OC)C2)CC(=O)[C@H](C)/C=C(\C)[C@@H](O)[C@@H](OC)C(=O)[C@H](C)C[C@H](C)/C=C/C=C/C=C/1C
active: [13] -0.862 | [14] -0.712 | [15] -0.972 | [16] -0.713 | [17] -0.859 | [18] -0.683 | [19] -0.839 | [20] -0.886 | [21] -0.828 | [22] -0.678 | [23] -0.905 | [24] -0.717

CO[C@H]1C[C@@H]2CC[C@@H](C)[C@@](O)(O2)C(=O)C(=O)N2CCCC[C@H]2C(=O)O[C@H]([C@H](C)C[C@@H]2CC[C@@H](OCCO)[C@H](OC)C2)CC(=O)[C@H](C)/C=C(\C)[C@@H](O)[C@@H](OC)C(=O)[C@H](C)C[C@H](C)/C=C/C=C/C=C/1C
active: [13] -0.823 | [14] -0.667 | [15] -0.931 | [16] -0.779 | [17] -0.921 | [18] -0.761 | [19] -0.899 | [20] -0.779 | [21] -1.09 | [22] -0.731 | [23] -0.943 | [24] -0.733

CO[C@H]1C[C@@H]2CC[C@@H](C)[C@@](O)(O2)C(=O)C(=O)N2CCCC[C@H]2C(=O)O[C@H]([C@H](C)C[C@@H]2CC[C@@H](O)[C@H](OC)C2)CC(=O)[C@H](C)/C=C(\C)[C@@H](O)[C@@H](OC)C(=O)[C@H](C)C[C@H](C)/C=C/C=C/C=C/1C
active: [13] -0.737 | [14] -0.644 | [15] -0.758 | [16] -0.612 | [17] -0.692 | [18] -0.65 | [19] -0.692 | [20] -0.756 | [21] -0.726 | [22] -0.651 | [23] -0.719 | [24] -0.63

CO[C@H]1CC2CC[C@@H](C)[C@@](O)(O2)C(=O)C(=O)N2CCCC[C@H]2C(=O)O[C@H]([C@H](C)C[C@@H]2CC[C@@H](OP(C)(C)=O)[C@H](OC)C2)CC(=O)[C@H](C)/C=C(\C)[C@@H](O)[C@@H](OC)C(=O)[C@H](C)C[C@H](C)/C=C/C=C/C=C/1C
active: [13] -0.93 | [14] -0.714 | [15] -0.852 | [16] -0.724 | [17] -0.888 | [18] -0.755 | [19] -0.837 | [20] -0.688 | [21] -0.983 | [22] -0.734 | [23] -1.05 | [24] -0.738
